Only a selection was taken, and hits are over-represented in it overall.
ST2 inh: blocks human ST2 binding to IL-33. AID 1259354. Q01638. inhibition, % for hits at 17 µM. hit rate 2.3% among 78,000. AlphaLISA ST2-Fc/biotin-IL-33 interaction, 1 h; in the data active = inhibition above about 30%
Target sequence (Q01638 whole entry, looked up): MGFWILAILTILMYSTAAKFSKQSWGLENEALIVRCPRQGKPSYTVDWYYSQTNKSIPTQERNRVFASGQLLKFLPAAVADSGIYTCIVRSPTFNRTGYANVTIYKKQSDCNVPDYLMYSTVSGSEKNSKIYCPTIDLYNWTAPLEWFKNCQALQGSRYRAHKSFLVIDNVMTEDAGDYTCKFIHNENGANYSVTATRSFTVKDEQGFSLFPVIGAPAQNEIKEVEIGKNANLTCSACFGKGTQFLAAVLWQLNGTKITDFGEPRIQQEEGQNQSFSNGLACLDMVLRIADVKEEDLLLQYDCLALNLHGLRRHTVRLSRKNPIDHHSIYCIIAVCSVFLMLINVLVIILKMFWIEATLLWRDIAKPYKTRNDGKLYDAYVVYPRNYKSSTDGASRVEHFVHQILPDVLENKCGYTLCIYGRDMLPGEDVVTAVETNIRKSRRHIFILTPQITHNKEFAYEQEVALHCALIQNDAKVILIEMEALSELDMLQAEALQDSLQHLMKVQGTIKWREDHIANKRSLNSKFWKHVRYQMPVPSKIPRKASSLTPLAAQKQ
Hits are given with their value; – = inactive.

SMILES | ST2 inh
Cc1ccc(-c2nc3sccn3c2CN2CCN3C(=O)CNC(=O)C3C2)cc1 (stereo not given) | –
Cc1ccc(S(=O)(=O)Nc2cccc(C(=O)NN)c2)cc1 | –
CN1CCN(Cc2cc(O)ccc2[N+](=O)[O-])CC1 | –
Cc1cc(OCC(=O)N2N=C(c3ccccc3)CC2(O)C(F)(F)F)ccc1Cl (stereo not given) | –
COc1ccc(CN2CCN(Cc3ccoc3)CC2CCO)c(F)c1 (stereo not given) | –
CCn1cnc2cc(NCc3ccc(OC)c(OC)c3)ccc21 | –
Cc1ccc(/C=C(/C#N)c2nc(-c3ccc(Br)cc3)cs2)o1 | 52%
O=[N+]([O-])c1ccc(N2CCN(S(=O)(=O)c3ccc(Cl)c(Cl)c3)CC2)cc1NC1CC1 | 30.0%
O=c1[nH]c(/C=C/c2cc(Br)ccc2O)c([N+](=O)[O-])c(=O)[nH]1 | –
O=C1Nc2ccc(Br)cc2/C1=C/c1ccsc1 | 39.0%
CCCOc1cccc(C(=O)Nc2ccc(C)cc2[N+](=O)[O-])c1 | 32%
COc1cccc2c1OCCCN(C(=O)c1cc(C3CC3)[nH]n1)C2 | –
COc1ccc2c(c1)C(C)=CC(C)(C)N2 | 42%
CN1CCC2(CC1)CN(C(=O)C1C(=O)NCC1c1ccccc1)CCN2C (stereo not given) | –
Brc1ccc(-c2cc3ccccn3c2)cc1 | 34.0%
Cc1ccc(Nc2cc(C)nc(Nc3ccc(NC(=O)C(C)(C)C)cc3)n2)cc1 | 33.0%
COc1ccc(N(CC(=O)Nc2ccc(C)c(Cl)c2)S(C)(=O)=O)cc1 | –
COc1ccc(C2=NN(S(=O)(=O)c3ccc(C)cc3)C(c3ccc(F)cc3)C2)cc1OC (stereo not given) | –
Cc1nc2c3c(-c4ccc(C(C)C)cc4)nc(N4CCOCC4)nc3nn2c(C)c1CCC(=O)O | –
Cc1cc(NC(c2cccc([N+](=O)[O-])c2)c2ccc3cccnc3c2O)no1 (stereo not given) | 33.0%
CCCc1nc(CNC(=O)C2CCCN(Cc3ccco3)C2)cs1 (stereo not given) | –
O=C(NCc1cccnc1)c1ccc(Br)c(S(=O)(=O)N2CCCCC2)c1 | –
CN(CCn1cccn1)c1nc(-c2cccnc2)nc2c1cnn2C | –
O=C(CN1N=NC2C(=O)N(c3ccccc3)C(=O)C21)Nc1ccccc1F (stereo not given) | –
O=C(O)CCCc1c[nH]c2ccccc12 | –
SMILES | ST2 inh
COc1ccccc1/C=C1/SC(N2CCN(C)CC2)=NC1=O | –
Cc1ccc(N=C2C(=O)N(CN3CCOCC3)c3ccccc32)cc1 | –
Cc1ccc(C2C3=C(Nc4c2c(=O)[nH]c(=O)n4C)c2ccccc2C3=O)cc1Cl (stereo not given) | 32.0%
CN(Cc1cn[nH]c1-c1ccc(F)cc1)C(=O)c1ccc(-n2cnnc2)cc1 | –
O=C(Cn1c2ccccc2c(=O)c2ccccc21)Nc1ccccc1Br | –
O=C1CC(c2ccccc2)CC2=C1C(c1ccccc1Br)Nc1ccccc1N2 (stereo not given) | –
COc1nc2c(cc1CNC1CCCCCC1)C(=O)N(CCc1ccccn1)C2 | –
Cc1ccc(Nc2cc(C)nc(Nc3ccc(NC(=O)C4CCCCC4)cc3)n2)cc1 | 30.0%
Cc1ccc(S(=O)(=O)N2CCN(S(=O)(=O)c3ccc(C)c([N+](=O)[O-])c3)C2)cc1 | –
COCCn1c(CNC(=O)c2ccccc2Br)nc2cccnc21 | –
Cc1onc(-c2ccccc2)c1C(=O)Nc1sc2c(c1C#N)CCCC2 | –
COc1ccc(OCc2nc(C#N)c(N3CCCC3)o2)cc1 | 49.0%
CCOC(=O)Cn1c(=O)n(-c2ccc(F)cc2)c2nc(-c3ccccc3C)nc(C(N)=O)c21 | –
CC(NC(=O)c1ccccc1)C(O)c1ccccc1 (stereo not given) | –
Cc1ccc2nc(NC(=O)c3cnccn3)sc2c1 | –
CCOc1ccc(C2CC(=O)N3CN(c4ccc(OC)cc4OC)CSC3=C2C#N)cc1 (stereo not given) | –
CC(C)c1ccc(S(=O)(=O)N2CCN(c3cc(-c4cccc(F)c4)ncn3)CC2)cc1 | –
O=C(Nc1c(C(=O)Nc2cccc(F)c2)oc2ccccc12)c1ccco1 | –
CCOC(=O)Oc1ccc2c(c1)oc(=O)c1ccccc12 | –
CCN(c1cccc(C)c1)S(=O)(=O)c1ccc2oc(C(=O)O)c(C)c2c1 | –
CC(C)CCNC(=O)CSc1nc(-c2cccc(Cl)c2)nc2cc(=O)[nH]n12 | –
COc1ccc(OC)c(S(=O)(=O)Nc2ccccc2)c1 | –
O=S(=O)(c1ccc(Br)cc1)N1CCN(Cc2ccccc2)CC1 | –
Clc1ccc2nc(N3CCOCC3)sc2c1 | –
CN1C[C@@H](NS(=O)(=O)c2ccc(C#N)cc2)C[C@H]1c1nc(-c2ccccc2)no1 | 51%
SMILES | ST2 inh
COc1ccc(-c2noc([C@@H]3C[C@H](NS(=O)(=O)c4ccc(C)cc4)CN3C)n2)cc1 | –
COc1cc(NC(=O)C(C)(C)Oc2ccc(Cl)cc2)c(OC)cc1Cl | –
N#C/C(=C\c1ccc(N2CCOCC2)cc1)c1nc2ccccc2[nH]1 | –
CCCC(=O)N1c2ccccc2NC2=C(C(=O)CCC2)C1c1ccccc1Cl (stereo not given) | –
N#Cc1nc(COc2ccc(Br)cc2)oc1NCCN1CCOCC1 | –
CC(=O)NC(c1ccc(Cl)cc1Cl)c1ccc2cccnc2c1O (stereo not given) | –
COc1cc([N+](=O)[O-])ccc1NC(=O)C(C)(C)Oc1ccc(Cl)cc1 | 30.0%
CN(C)c1oc(COc2ccc(Cl)cc2Cl)nc1S(=O)(=O)c1ccccc1 | 36.0%
Cc1cc2c(cc1O)NC(=O)CC2c1cc(=O)n2c3c(cccc13)CCC2 (stereo not given) | –
COc1ccc(NS(C)(=O)=O)cc1 | –
Cc1ccc(-n2c(SCC(=O)N3CCCC3)nc3c(c2=O)SCC3)cc1 | –
COc1ccc(OC2CCN(C3CCCC3)CC2)c(C(=O)N2CCC[C@H]2CO)c1 | –
CCN(CC)CCNC(=O)CN1C(=O)/C(=C\c2ccc(C(F)(F)F)cc2)Sc2ccccc21 | 37%
Cc1ccc(NC(=O)c2cccc(S(=O)(=O)Nc3cccc(C(=O)O)c3)c2)cc1 | –
O=C(NCCOC12CC3CC(CC(C3)C1)C2)c1cc2cc(Br)ccc2oc1=O | –
COC(=O)c1ccccc1N1C(=O)[C@@H]2[C@H](C1=O)[C@H]1C=C[C@@H]2C12CC2 | –
COC(=O)c1ccc(CSc2nc3c(c(=O)n2-c2ccc(C)cc2)SCC3)o1 | –
CCOc1ccc(N2C(=O)S/C(=C\c3ccc(O)cc3)C2=O)cc1 | –
CC(C)c1noc(CN(C)c2ccc(-c3nc(C(C)C)no3)cn2)n1 | –
CCOc1ccc2c3c(c(=O)oc2c1)CCC3 | –
CC(C)CN1C(=O)c2ccc(S(=O)(=O)c3ccc4c(c3)C(=O)N(CC(C)C)C4=O)cc2C1=O | –
CC(C)c1[nH]nc2c1C(c1cccc(Cl)c1Cl)C(C#N)=C(N)O2 (stereo not given) | –
COc1ccc([N+](=O)[O-])cc1-n1cccc1 | 39%
Cc1nc2ncccn2c1C(=O)NCCCc1nc2ccccc2n1C | –
COc1ccccc1-n1cc2c([N+](=O)[O-])cc([N+](=O)[O-])cc2n1 | 35.0%
COc1ccc(C(=O)N2CCC(C(=O)Nc3ccc(F)c(Cl)c3)CC2)cc1 | –
Cc1ccc(N2C(=O)CSC2c2ccccc2Cl)cc1 (stereo not given) | 32%
